Screening data: PubChem BioAssay, NMMLSC
Rows were chosen to be rich in hits. Some 1.2% of all compounds tested hit in one or more screens of this group.
Avidin fluor = compound fluoresces at 488/530 nm on avidin beads; compound fluorescence 488/530 nm, flow cytometry; stronger effect = higher value; fluorescence (KMESF) at 10 µM; hit rate 0.38% among 220,000; AID 1775; in the data active = fluorescence above about 47
RGS16-Gao = regulators of human RGS16-Galphao interaction | bead-based flow cytometry RGS16-Galphao binding, fluorescence; actives lie on both sides | binding response (% of control), % at 10 µM | O15492+P09471 | hit rate 0.38% among 220,000;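 also: Galphao activated by GDP with aluminum fluoride before binding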
GSH fluor = compound fluoresces at 488/530 nm on GSH beads; GSH beads flow cytometry, compound fluorescence 488/530 nm; stronger effect = higher value; hit rate 0.25% among 190,000; fluorescence (KMESF) at 10 µM; AID 1776; in the data active = fluorescence above about 89;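 also: glutathione beads carrying GST-tagged Bcl family fusion proteins plus one bare bead set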
RGS8-Gao reg = human RGS8-Galphao interaction regulation; P09471; multiplexed bead flow cytometry, RGS8-Galphao binding; actives lie on both sides; response (percent of control binding), % at 10 µM; hit rate 0.34% among 220,000; in the data active = response below about 60% or above about 140%; inactive = in between;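 also: Galphao activated as the GDP aluminium fluoride complex binding bead-coupled RGS8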
Target sequence (P09471 whole entry, looked up): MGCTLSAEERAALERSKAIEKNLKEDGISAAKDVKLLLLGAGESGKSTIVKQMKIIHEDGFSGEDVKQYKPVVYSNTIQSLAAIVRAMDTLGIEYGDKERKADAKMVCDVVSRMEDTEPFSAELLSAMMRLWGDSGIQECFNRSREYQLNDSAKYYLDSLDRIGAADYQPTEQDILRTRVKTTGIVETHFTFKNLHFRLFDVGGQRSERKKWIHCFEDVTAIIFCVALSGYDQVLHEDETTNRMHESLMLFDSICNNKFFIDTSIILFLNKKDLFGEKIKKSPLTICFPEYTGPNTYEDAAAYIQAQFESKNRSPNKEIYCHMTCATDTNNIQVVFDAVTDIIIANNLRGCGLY
RGS4-Gao reg = modulates binding of RGS4 to human Galphao. binding response (% of control), % at 10 µM. P09471. hit rate 0.33% among 220,000. Multiplexed bead flow cytometry; actives lie on both sides; in the data active = binding response below about 49% or above about 150%; inactive = in between;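 also: fluorescent Galphao activated with aluminum fluoride binding bead-coupled RGS4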
RGS7-Gao = regulators of human RGS7-Galphao interaction | P09471 | Multiplexed bead flow cytometry, RGS7-Galphao binding; actives lie on both sides | binding response (% of control), % at 10 µM | hit rate 0.35% among 220,000; in the data active = binding response below about 49% or above about 150%; inconclusive = no clear call, values can overlap the other calls; inactive = in between;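 also: fluorescent Galphao held in activated GDP-AlF4 state binding bead-coupled RGS7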
RGS-Gao = modulates binding between human RGS4 and Galphao; shares compounds with RGS16-Gao; RGS4–Galpha-o binding response, % at 10 µM; hit rate 99% among 1,600; AID 1504; multiplexed bead flow cytometry, RGS–Galpha-o binding;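 also: fluorescently labeled Galpha-o bound to GDP with aluminium fluoride binding biotinylated RGS beads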
Biotin-avidin = interferes with biotinylated probe binding to avidin beads; shares compounds with RGS16-Gao; streptavidin beads, fluorescein-biotin binding, flow cytometry; inhibition, % at 10 µM; 1,700 tested, under 10 active;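 active = inhibition above 50%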;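 also: median green fluorescence of gated singlet beads compared with DMSO control wells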
RGS8-Gao confirm = confirmation of regulators of human RGS8-Galphao interaction; shares compounds with RGS16-Gao; bead-based flow cytometry RGS8-Galphao binding, fluorescence; actives lie on both sides; binding response (% of control), % at 10 µM; hit rate 3% among 1,700; in the data active = binding response below about 72% or above about 130%; inactive = in between;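 also: Galphao activated as GDP AlF4 complex before binding bead RGS8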
RGS7-Gao confirm = confirmation of regulators of human RGS7-Galphao interaction; shares compounds with RGS16-Gao; bead-based flow cytometry RGS7-Galphao binding; actives lie on both sides; response (percent of control binding), % at 10 µM; hit rate 7.8% among 1,700; in the data active = response below about 75% or above about 130%; inactive = in between;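 also: fluorescent Galphao activated with GDP and aluminum fluoride binding bead-coupled RGS7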
RGS16-Gao single = RGS16-Galphao interaction regulation, single point confirmation; shares compounds with RGS16-Gao; bead-based flow cytometry, RGS16-Galphao binding; actives lie on both sides; response (% of control binding), % at 10 µM; hit rate 4% among 1,700; AID 1838; in the data active = response below about 74% or above about 130%; inactive = in between;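 also: Galphao activated as the GDP aluminium fluoride complex binding bead-coupled RGS16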
RGS4-Gao single = confirmation of regulators of human RGS4-Galphao interaction. shares compounds with RGS16-Gao. RGS4-Galphao binding, multiplexed bead flow cytometry; actives lie on both sides. binding response (% of control), % at 10 µM. hit rate 4% among 1,700; in the data active = binding response below about 74% or above about 130%; inactive = in between
RGS19-Gao conf = confirmation of regulators of human RGS19-Galphao interaction. shares compounds with RGS16-Gao. bead-based flow cytometry RGS19-Galphao binding; actives lie on both sides. response (percent of control binding), % at 10 µM. hit rate 5% among 1,700. AID 1841; in the data active = response below about 50% or above about 160%; inactive = in between
A number is an active result; . = inactive; ? = inconclusive; / = no result given; [ ] = another dose, or the depositor's remark. Unless noted, no rule for the calls is given here.

SMILES | Avidin fluor | RGS16-Gao | GSH fluor | RGS8-Gao reg | RGS4-Gao reg | RGS7-Gao | RGS-Gao | Biotin-avidin | RGS8-Gao confirm | RGS7-Gao confirm | RGS16-Gao single | RGS4-Gao single | RGS19-Gao conf
COc1ccccc1OCCOCCOc1ccc(C)cc1[N+](=O)[O-] | . | 294.6[activator] | . | . | . | . | 116.2 | . | . | . | . | . | .
CCOC(=O)C1CCCN(C2CC(=O)N(c3ccccc3)C2=O)C1 (configuration not stated) | . | . | . | . | . | . | / | / | / | / | / | / | /
CC(C)OP(=O)(OC(C)C)C(O)c1cccc([N+](=O)[O-])c1 (configuration not stated) | . | . | / | . | . | ? | / | / | / | / | / | / | /
O=C(Nc1ccc2c(c1)OCO2)N1CCN(c2cccc(C(F)(F)F)c2)CC1 | . | . | . | . | 47 | . | / | . | . | . | . | . | .
COc1ccc(OCC(=O)N2CCN(S(=O)(=O)c3ccc(Cl)cc3)CC2)cc1 | . | . | . | 151.8[activator] | . | . | 116.3 | . | . | . | . | . | .
COc1ccc2c(n1)Sc1nc3ccccc3nc1N2 | . | . | / | . | . | ? | / | / | / | / | / | / | /
Cc1cccc(N2CCN(Cc3cc(=O)n4ccsc4n3)CC2)c1C | . | . | . | . | . | . | / | / | / | / | / | / | /
N=C1C2=C3Sc4ccccc4N3CCCC2=NN1c1cccc(S(=O)(=O)O)c1 | . | -6.4 | / | 8.6 | -11 | ? | / | . | . | . | . | . | .
CCN(CC)S(=O)(=O)c1cccc(-c2nnc(SCC(=O)NC)n2CCc2ccccc2)c1 | 161 | . | . | . | . | 245.9[activator] | 127.8 | . | . | . | . | . | .
Cc1nn(C)c(C)c1C1C(C#N)=C(N)Oc2n[nH]c(C)c21 (configuration not stated) | . | 230[activator] | . | 140[activator] | . | . | 110 | . | . | . | . | . | .
CCc1c(O)c(/C(C)=N\O)c(=O)n(-c2ccccc2)c1-c1ccccc1 | . | 271.4[activator] | . | . | . | . | 110.6 | . | . | . | . | . | .
O=C1CNC(=S)N1CCc1ccccc1Cl | . | . | / | . | . | ? | / | / | / | / | / | / | /
CC1CN=C(N(C(=S)Nc2ccccc2)c2cccc(C(F)(F)F)c2)S1 (configuration not stated) | . | . | / | . | . | ? | / | / | / | / | / | / | /
O=Cc1ccc(-c2ccc(Cl)cc2Cl)[nH]1 | . | 15 | . | 26 | 26 | 16 | / | . | . | . | . | . | .
COc1ccc(N(CC(=O)Nc2cc(C)on2)S(=O)(=O)c2cc(C)ccc2C)cc1 | . | . | . | . | . | . | / | / | / | / | / | / | /
CCc1nc2c(oc3ccccc32)c(=O)[nH]1 | . | . | . | . | . | . | / | / | / | / | / | / | /
CSCCC(NC(=O)c1ccc(C(C)(C)C)cc1)C(=O)O (configuration not stated) | . | . | . | . | . | . | / | / | / | / | / | / | /
C/C(CC(=O)Nc1ccc(Cl)cc1Cl)=N\NC(=O)c1cnccn1 | . | . | / | . | . | ? | / | / | / | / | / | / | /
COc1ccc(NC(=O)CSc2nc(-c3ccc(C)cc3)cc(C(F)(F)F)c2C#N)cc1 | . | . | . | . | . | . | / | / | / | / | / | / | /
